Results from PubChem BioAssay (Tox21).
Several values for one entry are separate records, joined by “and”; a condition that tells them apart may be missing. Equal entries are not always repeated. Results filed as inconclusive are left out. A call without a number means that no potency is given here. Activity calls are given as the source filed them. Unless noted, the call rests on the fitted dose curve; in most records, active means well fitted curve in the direction sought with a large enough effect in the repeat runs; inconclusive means weak or mixed curves; inactive means flat fitted curve, though single readings scatter.

Experiments:
[1] = qHTS assay to test for compound auto fluorescence at 535 nm (green) in HEK293 cells (AID 720680); settings: green autofluorescence 485/535 nm; series mostly up to 91.3 µM
[2] = qHTS assay to test for compound auto fluorescence at 460 nm (blue) in HEK293 cell free culture (AID 720681); settings: cell-free medium, autofluorescence 405/460 nm (blue); series mostly up to 91.3 µM
Method in brief: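 Compounds were added to cell-free DMEM with 10% FBS and fluorescence read directly. The blue channel used 405 nm excitation and 460 nm emission, with triamterene as the reference fluorophore.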

[3] = qHTS assay to test for compound auto fluorescence at 535 nm (green) in HEK293 cell free culture (AID 720682); settings: cell-free medium, green autofluorescence 485/535 nm; series mostly up to 91.3 µM
Method in brief: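 Green-channel intensity (Ex/Em 485/535 nm) was recorded from compound-treated wells containing only DMEM with 10% FBS. Fluorescein provided the equivalency standard.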

[4] = qHTS assay to test for compound auto fluorescence at 590 nm (red) in HEK293 cell free culture (AID 720683); settings: cell-free medium autofluorescence, Ex540/Em590 red; series mostly up to 91.3 µM
Method in brief: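 Cell-free wells of DMEM with 10% FBS received compound, and intrinsic fluorescence was read at excitation/emission 540/590 nm. Values expressed as equivalence to Rose Bengal sodium.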

[5] = qHTS assay to test for compound auto fluorescence at 590 nm (red) in HepG2 cell free culture (AID 720684); settings: cell-free medium autofluorescence, red 540/590 nm; series mostly up to 91.3 µM
Method in brief: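 Rose Bengal sodium served as the reference for red signal. Test compounds were dispensed into serum-containing MEM (10% FBS) without cells, and plates were read at 540/590 nm.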

[6] = qHTS assay to test for compound auto fluorescence at 460 nm (blue) in HepG2 cell free culture (AID 720685); settings: Cell-free culture medium, blue autofluorescence 405/460 nm; series mostly up to 91.3 µM
Method in brief: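 Cell-free plates of MEM plus 10% FBS received 23 nL compound or DMSO vehicle; blue-channel (405/460 nm) intensity scored against triamterene as reference fluorophore.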

[7] = qHTS assay to test for compound auto fluorescence at 535 nm (green) in HepG2 cell free culture (AID 720686); settings: Cell-free medium, green autofluorescence 485/535 nm; series mostly up to 91.3 µM
[8] = qHTS assay to test for compound auto fluorescence at 460 nm (blue) in HepG2 cells (AID 720687); settings: autofluorescence 405/460 nm, 1 h; series mostly up to 91.3 µM
Method in brief: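 HepG2 cells in MEM with 10% FBS, attached overnight at 37 C, were exposed to compound or DMSO for 1 hr at 37 C, 5% CO2. Blue fluorescence was read at 405/460 nm, with triamterene as reference fluorophore.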

[9] = target: Glucocorticoid receptor (Homo sapiens) (UniProt P04150); test: qHTS assay to identify small molecule antagonists of the glucocorticoid receptor (GR) signaling pathway (AID 720692; active means well fitted inhibition curve with a large enough effect in the signal ratio in the repeat runs, not every such curve was filed as active; the % refers to the signal ratio; further: potency means the concentration at half of the fitted maximal effect); settings: GR-bla HeLa, beta-lactamase FRET ratio, dexamethasone-stimulated, 18 h; series mostly up to 58.5 µM
Chain of Glucocorticoid receptor (Homo sapiens) (P04150 whole entry, looked up): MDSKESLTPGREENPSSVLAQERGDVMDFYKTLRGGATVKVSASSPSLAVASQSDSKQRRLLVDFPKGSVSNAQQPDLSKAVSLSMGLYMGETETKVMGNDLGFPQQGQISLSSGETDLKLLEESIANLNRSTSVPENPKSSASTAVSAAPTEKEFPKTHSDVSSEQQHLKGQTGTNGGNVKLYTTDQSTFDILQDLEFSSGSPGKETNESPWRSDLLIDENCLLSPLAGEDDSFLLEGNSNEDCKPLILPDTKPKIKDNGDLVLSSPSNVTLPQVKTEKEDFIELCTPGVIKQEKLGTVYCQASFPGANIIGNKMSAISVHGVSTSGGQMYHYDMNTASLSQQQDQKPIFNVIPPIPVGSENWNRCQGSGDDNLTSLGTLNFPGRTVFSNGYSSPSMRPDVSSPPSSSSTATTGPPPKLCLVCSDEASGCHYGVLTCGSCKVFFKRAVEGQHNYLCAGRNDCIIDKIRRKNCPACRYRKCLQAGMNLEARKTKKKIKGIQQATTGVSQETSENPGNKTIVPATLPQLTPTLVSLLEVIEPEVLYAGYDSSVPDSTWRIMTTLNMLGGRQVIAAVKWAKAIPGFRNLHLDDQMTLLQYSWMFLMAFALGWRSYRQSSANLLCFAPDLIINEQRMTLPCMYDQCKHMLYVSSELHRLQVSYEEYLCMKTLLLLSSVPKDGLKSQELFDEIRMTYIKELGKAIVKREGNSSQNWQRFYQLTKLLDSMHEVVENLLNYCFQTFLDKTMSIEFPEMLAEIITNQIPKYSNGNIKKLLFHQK
Method in brief: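 GRE-bla HeLa line, dex-stimulated (5 nM final). Compound exposure 18 h, 37 C. Beta-lactamase FRET read after 2 h RT substrate.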

[10] = target: Glucocorticoid receptor (Homo sapiens) (UniProt P04150); test: qHTS assay to identify small molecule agonists of the glucocorticoid receptor (GR) signaling pathway (AID 720691; active means well fitted activation curve with a large enough effect in the signal ratio in the repeat runs, not every such curve was filed as active; the % refers to the signal ratio); settings: GR-bla HeLa, beta-lactamase reporter ratio, 18 h; series mostly up to 62.4 µM
Method in brief: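 A HeLa cervical cancer line expressing GR and a glucocorticoid response element-driven beta-lactamase gene is treated with compounds for 18 h; LiveBLAzer B/G FRET substrate is then applied and fluorescence read.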

Row | SMILES | Potency [1] | Potency [2] | Potency [3] | outcome [4] | outcome [5] | Potency [6] | Potency [7] | Potency [8] | Potency [9] | Potency [10]
1 | Nc1nc(=S)c2[nH]cnc2[nH]1 | inactive | inactive | inactive | inactive | inactive | inactive | inactive | inactive | 23.9 µM (active) and 30.1 µM (active) and 43.6 µM (active) | –
2 | CCN1CCCC1CNC(=O)c1cc(S(=O)(=O)CC)c(N)cc1OC (stereo not drawn) | inactive | inactive | inactive | inactive | inactive | inactive | inactive | inactive | inactive | inactive
3 | CC1=C(C=O)C(C)(C)CC=C1 | inactive | inactive | inactive | inactive | inactive | inactive | inactive | inactive | inactive | inactive
4 | NC(N)=Nc1nc(CSCC/C(N)=N/S(N)(=O)=O)cs1 | inactive | inactive | inactive | inactive | inactive | inactive | inactive | inactive | inactive | inactive
5 | CCCCC/C=C/CC1CC(=O)OC1=O (stereo not drawn) | inactive | – | inactive | inactive | inactive | inactive | inactive | inactive | – | –
6 | CCC(C)(Oc1ccc(C2(c3ccc(OC(C)(CC)C(=O)O)cc3)CCCCC2)cc1)C(=O)O (stereo not drawn) | inactive | inactive | inactive | inactive | inactive | inactive | inactive | inactive | inactive | inactive
7 | Oc1ccc(Cl)cc1Cc1cc(Cl)ccc1O | inactive | – | inactive | inactive | inactive | inactive | inactive | inactive | – | –
8 | CC(=O)OCC1=C(C(=O)O)N2C(=O)[C@@H](NC(=O)Cc3cccs3)[C@H]2SC1 | inactive | inactive | inactive | inactive | inactive | inactive | inactive | inactive | inactive | inactive
9 | C=CS(=O)(=O)O | inactive | inactive | inactive | inactive | inactive | inactive | inactive | inactive | inactive | inactive
10 | OCC(CO)N[C@H]1C[C@](O)(CO)[C@@H](O)[C@H](O)[C@H]1O | inactive | inactive | inactive | inactive | inactive | inactive | inactive | inactive | inactive | inactive
11 | CCCNC(C)C(=O)Nc1ccccc1C (stereo not drawn) | inactive | inactive | inactive | inactive | inactive | inactive | inactive | inactive | inactive | inactive
12 | NC(Cc1ccc(Cl)cc1)C(=O)O (stereo not drawn) | inactive | inactive | inactive | inactive | inactive | inactive | inactive | inactive | inactive | inactive
